# Experimental data reported in PubChem BioAssay (NCI).
# Compounds without any hit were thinned out: in the full panel of roughly 83,000, 20% have a hit.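 Growth was measured after 48 h exposure to one concentration of compound in 96-well plates. Values under 10 count as active.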 A number with no mark means an inactive call. Calls of active or inactive are those of the source.
# What was measured:
# Experiment in all cases: NCI-60 one-dose screen, 48 h (100 = growth as untreated, 0 = no growth, -100 = all killed)
# Settings in all cases: 10 µM unless noted
# HCT-15 colon = test system: HCT-15 colon
# HT29 colon = test system: HT29 colon
# SNB-75 CNS = test system: SNB-75 CNS
# SNB-19 CNS = test system: SNB-19 CNS
# U251 CNS = test system: U251 CNS
# SK-MEL-5 melanoma = test system: SK-MEL-5 melanoma
# UACC-62 melanoma = test system: UACC-62 melanoma
# LOX IMVI melanoma = test system: LOX IMVI melanoma
# SK-MEL-2 melanoma = test system: SK-MEL-2 melanoma
# SN12C renal = test system: SN12C renal
# UO-31 renal = test system: UO-31 renal
# TK-10 renal = test system: TK-10 renal
# ACHN renal = test system: ACHN renal
# CAKI-1 renal = test system: CAKI-1 renal
# A498 renal = test system: A498 renal
# CCRF-CEM leukemia = test system: CCRF-CEM leukemia
# MOLT-4 leukemia = test system: MOLT-4 leukemia
# SK-MEL-28 melanoma = test system: SK-MEL-28 melanoma
# EKVX NSCLC = test system: EKVX NSCLC
SMILES,growth (HCT-15 colon),growth (HT29 colon),growth (SNB-75 CNS),growth (SNB-19 CNS) [%],growth (U251 CNS),growth (SK-MEL-5 melanoma),growth (UACC-62 melanoma),growth (LOX IMVI melanoma),growth (SK-MEL-2 melanoma),growth (SN12C renal) [%],growth (UO-31 renal),growth (TK-10 renal),growth (ACHN renal),growth (CAKI-1 renal),growth (A498 renal),growth (CCRF-CEM leukemia),growth (MOLT-4 leukemia),growth (SK-MEL-28 melanoma),growth (EKVX NSCLC)
COc1ccc2c(c1)C(=O)/C(=C/c1ccc(O)cc1)O2,52.1%,90.1%,67.5%,89.3,92.9%,87.8%,77.1%,45.5%,81.2%,76.8,-97.4% (active),75.1%,96.4%,71.8%,94.8%,104%,62.8%,–,–
Cn1c(C(N)=O)cc2c1-c1nc(NC3CCCCC3)ncc1CCC2,90.5%,91.4%,104%,81.9,83.8%,95%,103%,89.6%,105%,90.9,67.2%,89.4%,85.8%,83.3%,46%,93.9%,85.1%,97.4%,–
COc1ccc2c(c1)C(C)Cc1c(N(C)C)ncnc1N2C (stereo unspecified),23.7%,11.6%,14.3%,40.5,28%,19.4%,27.6%,42.4%,32.9%,43.6,56.6%,29.9%,46.8%,37.6%,2.02% (active),18.6%,33.1%,59.3%,41.2%
Clc1nc(Cl)c2ncn(C/C=C/Cn3cnc4c(Cl)nc(Cl)nc43)c2n1,50.1%,48%,65%,74.5,57.4%,68.7%,79.1%,38.8%,96.5%,96.5,5.99% (active),79.9%,90%,-60% (active),90.2%,18.2%,80.8%,98.8%,86.6%
COc1cc2c(cc1OC)C1(C)N(CC2)C(=O)OC1(C)C (stereo unspecified),101%,115%,76.5%,105,101%,99.6%,106%,96.3%,120%,101,91.3%,102%,107%,102%,78.8%,106%,-75.3% (active),112%,–
COc1ccc(/C=C\c2cc(OC)c(OC)c(OC)c2)c(NS(=O)(=O)c2ccc(C(C)(C)C)cc2)c1O,15.5%,33%,31.9%,46.1,24.3%,-19.2% (active),39.1%,17%,-2.03% (active),29.5,52.3%,50.8%,25.2%,24.4%,–,20.6%,21.8%,53.7%,–
COc1cc2oc(-c3cccc(NC(=O)Nc4ccc5c(c4)OCO5)c3)cc(=O)c2c(OC)c1OC,42.1%,48.2%,21.4%,83.5,62.1%,45.6%,62.1%,38.9%,71.7%,49.5,17.8%,56%,47.1%,48.6%,77.1%,–,54.8%,74.2%,86.2%
COc1ccc(/C=C/C(=O)c2ccc(NC(=O)CN3CCN(c4cc5c(cc4F)c(=O)c(C(=O)O)cn5C4CC4)CC3)cc2)cc1,108%,114%,89.2%,94.7,98.6%,94%,93.2%,76.9%,117%,95.9,90.5%,106%,114%,93%,112%,102%,101%,–,–
Clc1ccc(-c2nc(-c3ccco3)cn3ccnc23)cc1,50.1%,40.3%,32%,30.6,-51.3% (active),58%,88%,55.2%,100%,65.7,7.06% (active),11.9%,8.59% (active),50.2%,36.8%,78.4%,80%,102%,–
COc1ccc(C2=NN(c3ccc(S(N)(=O)=O)cc3)C(c3cn(-c4ccccc4)nc3-c3ccc(Cl)cc3)C2)cc1 (stereo unspecified),80.8%,82.6%,89.9%,92.5,84.1%,99.9%,88.5%,87.3%,94.7%,96.7,60.5%,90.6%,95.4%,90.9%,76.4%,73.3%,69.2%,103%,–
CCn1c(=O)c2c(=O)c3c4c(oc3oc2c2ccccc21)C(=O)c1ccccc1C4=O,79.6%,63%,120%,90.2,57.7%,67.4%,64%,32.4%,79.9%,87.2,81.8%,112%,79.6%,72.6%,–,2.47% (active),-24.5% (active),107%,–
COc1ccc(-c2nc3sccn3c2-c2ccnc(NCCCNS(=O)(=O)c3ccc(F)cc3)n2)cc1,2.92% (active),20%,40.4%,42.6,26.1%,-59.6% (active),-34.4% (active),6.15% (active),-0.52% (active),14.3,4.56% (active),52.9%,2.12% (active),21.8%,–,9.5% (active),6.65% (active),11.5%,–
CS(=O)(=O)N(c1cc(-c2ccc3ncnc(Nc4cccc(Cl)c4)c3c2)cnc1Cl)S(C)(=O)=O,10.4%,11.7%,-3.18% (active),24.3,20.8%,-60.7% (active),-6.31% (active),2.19% (active),-20% (active),21.6,2.2% (active),2.1% (active),–,6.68% (active),-28% (active),20.2%,-10.5% (active),-6.78% (active),-3.18% (active)
Cc1cccc(NC(=O)c2sc3nc4c(cc3c2N)CCC4)c1C,20.1%,1.41% (active),13.9%,38,16.6%,24.4%,28.7%,24.5%,26.3%,41.2,43.4%,35%,48.4%,30.5%,8.64% (active),10.7%,22.6%,57.8%,–
c1ccn2nnnc2c1,99.8%,98.9%,106%,106,92.7%,103%,105%,91.9%,104%,92.7,94.5%,96.4%,111%,97.9%,101%,99.7%,101%,106%,–
O=C(NCCCN1CCN(CCCNC(=O)C2CCCCC2)CC1)C1CCCCC1,97.5%,108%,88.7%,107,96.9%,105%,98.3%,101%,98%,97.1,85.7%,113%,99.5%,87.2%,105%,91.9%,94.1%,99.7%,–
COc1cc(CCn2nnc3c(NCCCCO)ncnc32)cc(OC)c1,102%,112%,84.4%,106,99.5%,99.1%,104%,102%,124%,102,86.4%,119%,106%,92.7%,89%,95%,112%,109%,–
Cc1cc(Cl)ccc1OC(C)C(=O)Nc1nnc(C2CC2)s1 (stereo unspecified),119%,66.4%,104%,95.6,101%,74%,85.5%,95.4%,36.3%,96.4,40.1%,104%,109%,103%,95.2%,95.9%,108%,120%,98.6%
Nc1cccc2c1CN(C1CCC(=O)NC1=O)C2=O (stereo unspecified),105%,101%,88.4%,88.9,97%,103%,114%,99.8%,113%,106,101%,132%,105%,95.6%,84.8%,98.7%,95.1%,111%,94.7%
